Here are results for nine compounds from PubChem BioAssay (NCATS).

A number with no mark means an inactive call. Activity calls are given as the source filed them. Unless noted, how the calls were made is not given here.

The nature of the first experiment: Immunotoxin (HA22) sensitization/mitigation study. Vehicle arm (PBS) (AID 1159510). Further: potency means the concentration at half of the fitted maximal effect. Conditions: cancer cells viability with PBS vehicle (HA22 study); series mostly up to 46.1 µM; viability (% of control): at the top concentration.
In the case of `COc1cccc2c1C(=O)c1c(O)c3c(c(O)c1C2=O)C[C@@](O)(C(=O)CO)C[C@@H]3O[C@H]1C[C@H](N)[C@H](O)[C@H](C)O1`, the Potency was 0.0118 µM (active).

Take `Cc1ccc(-c2cc(C(F)(F)F)nn2-c2ccc(S(N)(=O)=O)cc2)cc1`: the Potency is 48.1 µM (active).

Take `CC1(CN2CCC(n3c(=O)[nH]c4ccccc43)CC2)OCc2ccccc2-n2cccc21` (centres undefined): the Potency was 26.4 µM (active).

`CS(=O)(=O)CCNCc1ccc(-c2ccc3ncnc(Nc4ccc(OCc5cccc(F)c5)c(Cl)c4)c3c2)o1`: the Potency was 20.9 µM (active).

For the compound `Cc1cc2c(C(C)C)c(O)c(O)c(C=O)c2c(O)c1-c1c(C)cc2c(C(C)C)c(O)c(O)c(C=O)c2c1O`, the Potency is 8.33 µM (active).

`COc1cc2c(N3CCN(C(=O)Nc4ccc(OC(C)C)cc4)CC3)ncnc2cc1OCCCN1CCCCC1`: the Potency was 20.9 µM (active).

A short description of the next experiment: qHTS assay for measurement of the activity of small molecule inhibitors on Zika virus induced Caspase-3 activity in human astrocytoma cells (AID 1224859; active means well fitted inhibition curve with a large enough effect;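 further: plate controls were ZIKV-infected untreated cells for no effect and uninfected cells for full effect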). Conditions: SNB-19 ZIKV-induced caspase-3/7, luminescence, 6 h; series mostly up to 45.7 µM; activity change, negative = inhibition: at the top concentration. An outline of the steps:
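SNB-19 astrocytoma cells, 250/well, pretreated 1 h with compounds, then Zika virus at 2 FFU/cell for 6 h at 37 C; Caspase-Glo 3/7 luminescence after 30 min; percent inhibition normalised to uninfected and infected controls.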
For orientation: qHTS replaces the single test concentration by a dilution series.
As to `CO[C@]12CC[C@@]3(C[C@@H]1[C@](C)(O)C(C)(C)C)[C@@H]1Cc4ccc(O)c5c4[C@@]3(CCN1CC1CC1)[C@H]2O5`, the “activity change, negative = inhibition” value was 414% [at 92.8 µM].

With `C=C1C[C@@H]2[C@H](CC[C@]3(C)C(=O)CC[C@@H]23)[C@@]2(C)C=CC(=O)C=C12`, the “activity change, negative = inhibition” value is 16.5%.

Consider `O=c1[nH]c2ccccc2n1C1CCN(CCCC(c2ccc(F)cc2)c2ccc(F)cc2)CC1`, for which the call was inactive.
